PNC assembly inh: perinucleolar compartment assembly inhibition. AID 2417. activity change (PNC), negative = inhibition, % at 10 µM. PC3M PTB-GFP, PNC prevalence imaging, 16 h; hits give low values. hit rate 3.1% among 140,000;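 active = readout at or below -70, meaning at least 70% loss of cells showing the perinucleolar compartment, a nuclear body marking cancer cells; inconclusive = readout between -30 and a set limit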;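 also: plate controls were DMSO wells for no effect and camptothecin positive control wells for full effect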
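Read-out is percentage of cells bearing a perinucleolar compartment, from automated 20x imaging of fixed, Hoechst-stained PC3M PTB-GFP cells. Cells were seeded 4 h, then exposed 16 h to compound (23 nl of library stock) in duplicate plates.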
ALDH1A1 inh: blocks purified human ALDH1A1 activity. P00352. Purified ALDH1A1, NADH fluorescence, propionaldehyde substrate. AID 1030. hit rate 7.3% among 220,000. Potency, µM (series often up to 75.3 µM), without a hit: at the highest dose activity, negative = inhibition, actives largely listed as inhibitors;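 also: potency is read from the fitted curve at half-maximal effect; plate controls were no enzyme wells and a reference inhibitor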
Target sequence (P00352 whole entry, looked up): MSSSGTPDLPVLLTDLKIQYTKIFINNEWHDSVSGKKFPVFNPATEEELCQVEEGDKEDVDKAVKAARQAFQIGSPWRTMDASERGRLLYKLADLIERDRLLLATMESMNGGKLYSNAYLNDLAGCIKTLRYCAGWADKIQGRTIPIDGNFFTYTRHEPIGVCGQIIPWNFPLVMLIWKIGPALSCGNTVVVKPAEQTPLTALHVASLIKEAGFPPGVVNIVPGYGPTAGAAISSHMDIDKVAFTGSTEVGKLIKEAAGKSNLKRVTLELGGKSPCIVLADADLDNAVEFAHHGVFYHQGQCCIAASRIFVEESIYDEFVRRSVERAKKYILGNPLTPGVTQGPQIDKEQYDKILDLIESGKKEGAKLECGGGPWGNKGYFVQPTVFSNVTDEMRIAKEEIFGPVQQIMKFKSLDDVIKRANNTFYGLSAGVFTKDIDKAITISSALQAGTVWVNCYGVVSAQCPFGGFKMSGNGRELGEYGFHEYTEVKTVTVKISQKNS
HPGD block: HPGD (human) dehydrogenase inhibition | Potency, µM, for the others: at the highest dose activity change, negative = inhibition, actives largely listed as inhibitors | hit rate 4.3% among 150,000 | purified HPGD, NADH fluorescence kinetic, PGE2 substrate; also: potency is read from the fitted curve at half-maximal effect
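20 nM HPGD preincubated 15 min at room temperature with compound in 50 mM Tris-HCl pH 8, 0.01% Tween 20. Started with 1 mM NAD+ and 30 uM prostaglandin E2; NADH fluorescence (360/450 nm) read 5 times over 30-s intervals, last minus first.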
Lamin A splicing: changes lamin A minigene splicing in HeLa cells | Potency, µM (titrated, usually from 46.1 µM), without a hit: at the highest dose ratio change, negative = inhibition, usual class: inhibitors | AID 1487 | HeLa LMNA splicing GFP/RFP minigene ratio, 48 h | hit rate 0.01% among 200,000; active = well fitted inhibition curve with a large enough effect in the signal ratio, with a control signal flat, not every such curve was filed as active; inconclusive = small, poorly fitted or top-dose-only effect, or effect the other way, or a change in a side signal; the % refers to the signal ratio; also: potency is read from the fitted curve at half-maximal effect
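Read-out is the ratio of GFP to DsRed2 object intensity, acquired by 488 nm laser-scanning cytometry on HeLa lamin A-EGFP minigene reporter cells. Compound incubation 48 hrs at 37 °C in Opti-MEM with 2% FBS; DMSO 0.5% final.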
ALOX12 inhib: 12-hLO (ALOX12) enzyme inhibition | P18054 | purified 12-hLO, xylenol orange hydroperoxide absorbance | Potency, µM (highest dose often 57.1 µM), for the others: at the top dose activity change, negative = inhibition, actives largely listed as inhibitors | hit rate 0.12% among 150,000 | AID 1452; active = well fitted inhibition curve with a large enough effect; inconclusive = small, poorly fitted or top-dose-only effect; also: potency is read from the fitted curve at half-maximal effect; nearly all actives have a fitted effect of over 55% in size
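Hydroperoxide formation by human 12-lipoxygenase from 40 uM arachidonic acid was followed colorimetrically via ferric-xylenol orange complex, using the 573/405 nm absorbance ratio. Enzyme concentration was 150 nM, with 30 min reaction at room temperature.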
Numbers without * were called inactive; ? = inconclusive; nt = not tested or not shown; ! = not confirmed by another sample; [ ] = another dose, or the depositor's remark. A selection: hits, their analogues and other compounds. The true share with any hit is near 10%. Unless noted, calls follow the shape of the dose curve; as a rule, active = well fitted inhibition curve with a large enough effect (not every such curve was filed as active); inconclusive = small, poorly fitted or top-dose-only effect, or another doubt; inactive = no such curve, though single readings can be large or run the other way. Unless noted, % is scaled to controls: 0 for no effect and ±100 for the full control effect.

SMILES | PNC assembly inh | ALDH1A1 inh | HPGD block | Lamin A splicing | ALOX12 inhib
Cc1ccccc1CSCCNC(=O)c1ccccc1 | 3.8 | ? | 31.6µM* | -7.8% | -1.4%
COc1ccccc1-n1c(SCC(N)=O)nnc1-c1ccc(S(=O)(=O)N2CCCCC2)cc1 | 26.8 | 4.47µM* | -6.0% | 1.6% | -4.5%
COc1ccc(-c2[nH]c(-c3ccc(Cl)cc3)nc2SCC(=O)Nc2nccs2)cc1 | 1.7 | 24.1% | -26.6% | -3.2% | 1.1%
CCn1c(SCC(=O)O)nnc1-c1ccccc1 | -95.8* | -0.5% | -11.7% | -2.9% | 3.3%
CO[C@@H]1/C=C\O[C@@]2(C)Oc3c(C)c(O)c4c(c3C2=O)C(=N[C@H]2CC[C@H](O)O[C@@H]2C)C=C(NC(=O)/C(C)=C\C(=O)[C@@H]2C[C@@H]2[C@@H](O)[C@H](C)[C@@H](O)[C@H](C)[C@H](OC(C)=O)[C@@H]1C)C4=O | nt | -12.8%[13.5 µM] | -29.2% | nt | -6.3%[11.4 µM]
CCc1cccc(C)c1NC(=O)C1CCN(S(=O)(=O)c2c(C)noc2/C=C/c2c(C)cc(C)cc2C)CC1 | nt | nt | nt | 12.6%[46 µM] | nt
CC(=O)OCC1OC(n2c(Br)nc3c(=O)[nH]c(N)nc32)C(OC(C)=O)C1OC(C)=O (centres undefined) | nt | 16.3% | -16.1% | -7.6% | 0.0%
CCn1c(=O)c2c(n3c(=S)[nH]nc13)-c1ccccc1CC21CCCCC1 | nt | 22.4µM* | nt | nt | nt
COc1ccc(N2Cc3cccc(C(=O)NC(C)CCc4ccco4)c3C2=O)cc1 (centres undefined) | 13.1 | 25.1µM* | ? | -1.7% | -16.8%
Cc1ccc(NC(=O)Cn2c(=O)oc3ccccc32)cc1 | nt | 4.1% | nt | ? | nt
COc1ccc(-n2c(N)c(C(=O)NCC3CCCO3)sc2=S)cc1 (centres undefined) | 47.9 | ? | 15.8µM* | -1.6% | -1.3%
O=C(c1cn(-c2ccccc2)nc1-c1cccc(Br)c1)N1CCOCC1 | nt | 25.1µM* | nt | -18.6%[46 µM] | nt
Cc1cc2oc(=O)cc(CN3CCCCC3)c2cc1C(C)C | -15.7 | ? | -20.8% | 18.3% | -2.0%
CCOCCc1nn2c(=O)cc(COC(=O)c3ccco3)nc2s1 | nt | nt | nt | 1.2%[46 µM] | nt
CN1CCN(c2ncc3nc(-c4ccc(Cl)cc4)c(=O)n(CCC#N)c3n2)CC1 | nt | ? | ? | nt | -23.0%
Clc1ccc(C2=Nc3cc(Cl)ccc3OC2)cc1 | nt | 5.0% | nt | -17.9%[46 µM] | nt
O=C(COc1ccccc1Cl)Nc1cc(-c2ccccc2F)nn1-c1ccccc1 | nt | nt | nt | 6.6%[46 µM] | nt
Cc1ccc(S(=O)(=O)N2CCN(C(C(=O)Nc3ccc(F)cc3)c3ccccc3)CC2)cc1 (centres undefined) | -5.7 | ? | -4.3% | -5.2% | -2.3%
CCc1nc2ccc(C(=O)N3CCN(c4cccc(OC)c4)CC3)cc2nc1CC | nt | nt | nt | -3.6%[46 µM] | nt
COc1ccc(-n2c(=O)cc(N3CCc4ccccc43)[nH]c2=O)cc1 | 44.1 | -1.9% | -19.7% | -5.5% | -0.8%
O=C(Nc1cccc(F)c1)N1CC[C@@]2(CCCNC2)C1 | nt | 25.1µM* | -9.7% | nt | -4.1%
O=C(CN1CCNCC1)Nc1ccc(Oc2ccccc2)cc1 | -15.6 | 1.6% | -1.2% | -1.6% | -2.8%
CC(C(=O)N1CCCCC1)n1sc2ccccc2c1=O (centres undefined) | 32.7 | 3.1% | 3.55µM* | -7.8% | -5.1%
O=C(O)C(=O)/C(=C\c1ccc([N+](=O)[O-])cc1)c1ccc2ccccc2n1 | nt | 11.2µM* | nt | -8.7%[46 µM] | nt
Nc1nc(CSc2nnnn2-c2ccccc2)nc(N2CCCc3ccccc32)n1 | ? | 2.82µM* | ? | ? | -4.1%
SMILES | PNC assembly inh | ALDH1A1 inh | HPGD block | Lamin A splicing | ALOX12 inhib
COC(=O)c1c(-c2ccco2)csc1NC(=O)C1CC=CCC1C(=O)O (centres undefined) | -29.4 | 12.6µM* | nt | 0.9% | -25.0%
Cc1ccc(Cn2cnc3nc4c(cc3c2=O)CCCC4)cc1 | nt | nt | nt | 1.8%[46 µM] | nt
CCCCNC(=O)Cc1coc2ccc3ccccc3c12 | 32.9 | -0.9% | 14.1µM* | 7.2% | -0.1%
Cc1cc(C)nc(NC(=O)CSc2nnnn2-c2ccccc2)n1 | 11.2 | 7.08µM* | -4.6% | -4.9% | 5.2%
O=C(O)/C=C/C(=O)Nc1ccc(-c2ccccc2)cc1 | nt | 3.16µM* | nt | -1.2%[46 µM] | nt
Cc1ccc2nc3sc(C(=O)N4CCOCC4)c(N)c3cc2c1 | -11.0 | -10.6% | 25.1µM* | -7.9% | -8.1%
COc1cccc(Cn2c(=O)c(-c3cccc(C#N)c3)nc3cnc(N4CCOCC4)nc32)c1 | nt | ? | nt | 12.5% | nt

Bioassay records deposited in PubChem by National Center for Advancing Translational Sciences (NCATS).
